# According to ChEMBL document CHEMBL2218924, “A broad activity screen in support of a chemogenomic map for kinase signalling research and drug discovery” (Biochem J, 2013):
# Columns and labels:
# [1] = biological target: Serine/threonine-protein kinase PLK3 (Homo sapiens) (UniProt Q9H4B4); settings: at 1 µM
# [2] = biological target: Serine/threonine-protein kinase PLK3 (Homo sapiens) (UniProt Q9H4B4); settings: at 10 µM
# [3] = biological target: T1, cAMP-dependent protein kinase catalytic subunit PRKX (Homo sapiens) (UniProt P51817); settings: at 1 µM
# T1 sequence (whole entry): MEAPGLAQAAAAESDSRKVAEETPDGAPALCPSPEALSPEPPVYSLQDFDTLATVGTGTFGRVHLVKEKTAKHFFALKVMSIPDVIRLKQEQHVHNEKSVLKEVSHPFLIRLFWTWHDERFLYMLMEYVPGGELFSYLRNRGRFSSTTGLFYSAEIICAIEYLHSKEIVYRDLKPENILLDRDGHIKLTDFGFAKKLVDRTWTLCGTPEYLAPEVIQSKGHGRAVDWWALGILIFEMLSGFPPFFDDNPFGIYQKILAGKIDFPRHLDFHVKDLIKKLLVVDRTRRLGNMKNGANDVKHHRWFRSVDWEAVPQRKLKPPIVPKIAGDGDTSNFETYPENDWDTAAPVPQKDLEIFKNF
# [4] = biological target: T1, cAMP-dependent protein kinase catalytic subunit PRKX (Homo sapiens); settings: at 10 µM
# [5] = biological target: Protein-tyrosine kinase 2-beta (Homo sapiens) (UniProt Q14289); settings: at 1 µM
# [6] = biological target: Protein-tyrosine kinase 2-beta (Homo sapiens) (UniProt Q14289); settings: at 10 µM
# [7] = biological target: Receptor-interacting serine/threonine-protein kinase 2 (Homo sapiens) (UniProt O43353); settings: at 1 µM
# [8] = biological target: Receptor-interacting serine/threonine-protein kinase 2 (Homo sapiens) (UniProt O43353); settings: at 10 µM
# [9] = biological target: Rho-associated protein kinase 1 (Homo sapiens) (UniProt Q13464); settings: at 1 µM
# [10] = biological target: Rho-associated protein kinase 1 (Homo sapiens) (UniProt Q13464); settings: at 10 µM
# [11] = biological target: Rho-associated protein kinase 2 (Homo sapiens) (UniProt O75116); settings: at 1 µM
# [12] = biological target: Rho-associated protein kinase 2 (Homo sapiens) (UniProt O75116); settings: at 10 µM
# [13] = biological target: Proto-oncogene tyrosine-protein kinase receptor Ret (Homo sapiens) (UniProt P07949); settings: at 1 µM
# [14] = biological target: Proto-oncogene tyrosine-protein kinase receptor Ret (Homo sapiens) (UniProt P07949); settings: at 10 µM
# [15] = biological target: Macrophage-stimulating protein receptor (Homo sapiens) (UniProt Q04912); settings: at 1 µM
# [16] = biological target: Macrophage-stimulating protein receptor (Homo sapiens) (UniProt Q04912); settings: at 10 µM
# [17] = biological target: Proto-oncogene tyrosine-protein kinase ROS (Homo sapiens) (UniProt P08922); settings: at 1 µM
# [18] = biological target: Proto-oncogene tyrosine-protein kinase ROS (Homo sapiens) (UniProt P08922); settings: at 10 µM
# [19] = biological target: T2, Tyrosine-protein kinase receptor TYRO3 (Homo sapiens) (UniProt Q06418); settings: at 1 µM
# T2 sequence (whole entry): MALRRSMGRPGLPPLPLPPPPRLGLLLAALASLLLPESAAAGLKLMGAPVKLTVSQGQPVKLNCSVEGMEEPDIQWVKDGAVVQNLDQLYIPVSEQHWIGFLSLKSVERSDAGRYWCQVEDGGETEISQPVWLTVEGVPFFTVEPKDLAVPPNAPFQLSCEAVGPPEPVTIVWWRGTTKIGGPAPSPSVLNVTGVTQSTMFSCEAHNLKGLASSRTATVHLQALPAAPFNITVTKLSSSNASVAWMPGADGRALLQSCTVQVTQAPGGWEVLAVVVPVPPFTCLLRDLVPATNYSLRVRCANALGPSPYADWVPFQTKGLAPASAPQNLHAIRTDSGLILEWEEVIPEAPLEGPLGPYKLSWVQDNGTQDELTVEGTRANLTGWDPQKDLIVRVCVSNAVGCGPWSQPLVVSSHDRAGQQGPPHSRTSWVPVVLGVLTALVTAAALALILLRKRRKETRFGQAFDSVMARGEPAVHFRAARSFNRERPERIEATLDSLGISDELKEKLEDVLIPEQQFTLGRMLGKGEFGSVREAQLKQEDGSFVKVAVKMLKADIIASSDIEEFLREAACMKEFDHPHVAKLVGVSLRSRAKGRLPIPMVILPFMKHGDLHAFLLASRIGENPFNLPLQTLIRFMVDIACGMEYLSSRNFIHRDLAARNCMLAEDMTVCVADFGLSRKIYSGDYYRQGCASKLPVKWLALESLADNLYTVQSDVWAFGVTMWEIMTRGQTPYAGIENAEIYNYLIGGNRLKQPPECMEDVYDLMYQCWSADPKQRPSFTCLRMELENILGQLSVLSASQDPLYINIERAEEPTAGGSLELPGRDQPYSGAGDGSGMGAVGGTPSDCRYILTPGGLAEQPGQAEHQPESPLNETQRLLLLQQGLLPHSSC
# [20] = biological target: T2, Tyrosine-protein kinase receptor TYRO3 (Homo sapiens); settings: at 10 µM
# Sequence of Serine/threonine-protein kinase PLK3 (Homo sapiens) (Q9H4B4 whole entry, looked up): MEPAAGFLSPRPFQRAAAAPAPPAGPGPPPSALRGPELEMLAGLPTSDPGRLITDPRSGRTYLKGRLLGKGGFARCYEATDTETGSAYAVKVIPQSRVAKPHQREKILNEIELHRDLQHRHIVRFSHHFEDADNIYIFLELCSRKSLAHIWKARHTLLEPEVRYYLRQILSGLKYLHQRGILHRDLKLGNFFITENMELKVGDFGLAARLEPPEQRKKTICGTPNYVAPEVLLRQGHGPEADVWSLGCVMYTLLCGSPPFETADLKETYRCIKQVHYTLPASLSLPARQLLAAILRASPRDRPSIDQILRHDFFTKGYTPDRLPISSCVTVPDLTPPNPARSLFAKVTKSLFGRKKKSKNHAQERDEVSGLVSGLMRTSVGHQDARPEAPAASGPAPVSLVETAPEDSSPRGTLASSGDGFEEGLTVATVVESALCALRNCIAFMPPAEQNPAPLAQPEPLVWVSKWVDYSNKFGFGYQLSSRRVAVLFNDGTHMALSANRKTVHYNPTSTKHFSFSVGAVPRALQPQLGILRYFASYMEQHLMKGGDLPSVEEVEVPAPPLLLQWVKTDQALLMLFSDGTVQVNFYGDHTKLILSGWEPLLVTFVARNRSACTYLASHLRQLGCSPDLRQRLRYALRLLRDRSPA
# Sequence of Macrophage-stimulating protein receptor (Homo sapiens) (Q04912 25-304 limits assumed): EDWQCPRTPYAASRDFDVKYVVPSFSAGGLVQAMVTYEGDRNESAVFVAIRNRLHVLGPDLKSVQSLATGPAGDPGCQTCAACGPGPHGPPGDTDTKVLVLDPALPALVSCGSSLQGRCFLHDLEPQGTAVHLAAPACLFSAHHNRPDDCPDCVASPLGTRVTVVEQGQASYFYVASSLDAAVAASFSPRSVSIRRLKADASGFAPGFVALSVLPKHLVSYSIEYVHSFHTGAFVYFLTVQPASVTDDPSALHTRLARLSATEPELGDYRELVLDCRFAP
# Sequence of Macrophage-stimulating protein receptor (Homo sapiens) (Q04912 310-1400 limits assumed): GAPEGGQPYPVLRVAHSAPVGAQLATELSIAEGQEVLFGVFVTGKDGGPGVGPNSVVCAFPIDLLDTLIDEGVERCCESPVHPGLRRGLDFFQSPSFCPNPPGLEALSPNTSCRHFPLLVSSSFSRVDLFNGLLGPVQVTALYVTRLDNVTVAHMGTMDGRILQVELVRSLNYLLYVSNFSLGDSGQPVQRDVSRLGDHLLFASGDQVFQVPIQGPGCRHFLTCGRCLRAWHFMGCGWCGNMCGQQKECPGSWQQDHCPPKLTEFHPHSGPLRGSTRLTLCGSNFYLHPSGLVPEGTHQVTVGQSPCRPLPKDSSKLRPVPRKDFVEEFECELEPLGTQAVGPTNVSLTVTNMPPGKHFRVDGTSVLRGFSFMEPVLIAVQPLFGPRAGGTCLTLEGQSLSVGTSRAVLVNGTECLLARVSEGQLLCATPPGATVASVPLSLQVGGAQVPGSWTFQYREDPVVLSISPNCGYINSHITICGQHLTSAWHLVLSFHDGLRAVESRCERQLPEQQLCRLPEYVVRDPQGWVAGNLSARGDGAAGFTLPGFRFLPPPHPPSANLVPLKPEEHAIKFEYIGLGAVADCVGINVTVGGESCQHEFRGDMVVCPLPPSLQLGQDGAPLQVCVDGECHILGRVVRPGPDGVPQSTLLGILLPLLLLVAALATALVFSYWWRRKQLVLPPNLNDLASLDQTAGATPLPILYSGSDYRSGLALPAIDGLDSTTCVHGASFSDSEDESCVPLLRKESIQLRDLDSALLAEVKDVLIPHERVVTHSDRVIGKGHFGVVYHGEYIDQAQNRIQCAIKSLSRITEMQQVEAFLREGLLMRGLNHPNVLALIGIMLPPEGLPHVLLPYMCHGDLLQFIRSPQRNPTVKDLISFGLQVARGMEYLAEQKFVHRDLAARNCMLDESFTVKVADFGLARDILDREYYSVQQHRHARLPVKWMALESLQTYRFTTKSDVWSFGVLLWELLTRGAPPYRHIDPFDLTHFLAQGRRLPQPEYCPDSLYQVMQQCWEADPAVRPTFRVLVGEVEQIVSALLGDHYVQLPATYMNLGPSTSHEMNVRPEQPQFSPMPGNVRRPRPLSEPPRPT
# Sequence of Proto-oncogene tyrosine-protein kinase ROS (Homo sapiens) (P08922 whole entry): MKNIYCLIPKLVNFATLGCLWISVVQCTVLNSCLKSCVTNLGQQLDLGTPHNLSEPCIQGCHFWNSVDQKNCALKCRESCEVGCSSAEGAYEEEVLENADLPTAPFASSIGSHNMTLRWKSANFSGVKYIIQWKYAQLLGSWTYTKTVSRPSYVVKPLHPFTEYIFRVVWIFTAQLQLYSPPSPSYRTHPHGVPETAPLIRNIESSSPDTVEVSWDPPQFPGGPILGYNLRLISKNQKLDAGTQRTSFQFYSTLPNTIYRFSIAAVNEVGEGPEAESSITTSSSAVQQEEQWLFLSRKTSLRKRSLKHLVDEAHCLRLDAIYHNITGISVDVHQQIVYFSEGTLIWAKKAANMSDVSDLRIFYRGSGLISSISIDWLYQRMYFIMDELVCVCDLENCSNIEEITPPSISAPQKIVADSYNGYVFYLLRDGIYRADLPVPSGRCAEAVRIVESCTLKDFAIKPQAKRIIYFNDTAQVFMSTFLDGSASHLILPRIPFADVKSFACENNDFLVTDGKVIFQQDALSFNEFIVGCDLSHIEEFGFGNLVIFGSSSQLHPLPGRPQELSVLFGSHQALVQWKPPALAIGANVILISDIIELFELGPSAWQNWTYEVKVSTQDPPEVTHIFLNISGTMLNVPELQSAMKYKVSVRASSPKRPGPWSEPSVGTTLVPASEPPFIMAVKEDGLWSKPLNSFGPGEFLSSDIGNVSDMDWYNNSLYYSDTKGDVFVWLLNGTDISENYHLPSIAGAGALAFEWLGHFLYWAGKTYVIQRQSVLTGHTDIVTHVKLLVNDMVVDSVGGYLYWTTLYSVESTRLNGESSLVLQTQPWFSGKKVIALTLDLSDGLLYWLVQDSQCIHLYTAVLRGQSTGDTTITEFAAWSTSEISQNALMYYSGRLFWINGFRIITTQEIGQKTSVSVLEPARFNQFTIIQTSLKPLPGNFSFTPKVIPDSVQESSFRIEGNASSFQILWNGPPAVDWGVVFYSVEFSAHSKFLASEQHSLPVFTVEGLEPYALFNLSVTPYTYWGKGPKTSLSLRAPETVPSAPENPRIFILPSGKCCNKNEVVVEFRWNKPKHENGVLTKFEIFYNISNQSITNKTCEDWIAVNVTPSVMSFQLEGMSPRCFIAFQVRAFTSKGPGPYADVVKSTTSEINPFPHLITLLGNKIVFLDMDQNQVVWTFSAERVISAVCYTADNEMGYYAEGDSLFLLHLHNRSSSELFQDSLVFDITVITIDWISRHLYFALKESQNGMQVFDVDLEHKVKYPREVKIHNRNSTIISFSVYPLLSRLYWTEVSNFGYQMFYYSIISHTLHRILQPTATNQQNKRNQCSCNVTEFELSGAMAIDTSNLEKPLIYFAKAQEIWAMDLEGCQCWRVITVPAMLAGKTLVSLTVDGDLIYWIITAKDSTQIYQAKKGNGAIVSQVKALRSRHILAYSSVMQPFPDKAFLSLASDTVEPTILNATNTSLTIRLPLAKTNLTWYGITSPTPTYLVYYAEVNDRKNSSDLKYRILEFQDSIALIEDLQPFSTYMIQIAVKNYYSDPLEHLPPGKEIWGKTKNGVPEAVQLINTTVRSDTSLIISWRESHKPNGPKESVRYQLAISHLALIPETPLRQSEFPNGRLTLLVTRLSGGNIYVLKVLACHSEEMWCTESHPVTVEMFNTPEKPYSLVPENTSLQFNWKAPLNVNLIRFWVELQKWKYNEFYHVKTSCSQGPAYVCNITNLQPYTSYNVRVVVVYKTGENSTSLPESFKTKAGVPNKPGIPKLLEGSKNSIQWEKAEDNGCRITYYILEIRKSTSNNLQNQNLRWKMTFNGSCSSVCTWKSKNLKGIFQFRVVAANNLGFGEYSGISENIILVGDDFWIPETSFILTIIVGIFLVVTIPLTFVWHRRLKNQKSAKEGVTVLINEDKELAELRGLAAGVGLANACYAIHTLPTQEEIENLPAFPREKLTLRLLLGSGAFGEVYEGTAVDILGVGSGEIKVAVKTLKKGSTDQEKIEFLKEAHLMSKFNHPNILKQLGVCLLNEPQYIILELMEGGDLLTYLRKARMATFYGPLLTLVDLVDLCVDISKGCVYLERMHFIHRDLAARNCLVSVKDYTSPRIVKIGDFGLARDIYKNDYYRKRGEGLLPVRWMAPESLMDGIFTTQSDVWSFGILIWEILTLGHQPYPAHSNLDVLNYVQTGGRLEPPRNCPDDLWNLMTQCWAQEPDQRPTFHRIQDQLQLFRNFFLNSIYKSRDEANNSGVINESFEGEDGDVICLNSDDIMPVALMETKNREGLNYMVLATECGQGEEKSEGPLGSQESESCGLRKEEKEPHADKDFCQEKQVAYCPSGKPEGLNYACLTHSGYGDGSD
# Sequence of Receptor-interacting serine/threonine-protein kinase 2 (Homo sapiens) (O43353 whole entry): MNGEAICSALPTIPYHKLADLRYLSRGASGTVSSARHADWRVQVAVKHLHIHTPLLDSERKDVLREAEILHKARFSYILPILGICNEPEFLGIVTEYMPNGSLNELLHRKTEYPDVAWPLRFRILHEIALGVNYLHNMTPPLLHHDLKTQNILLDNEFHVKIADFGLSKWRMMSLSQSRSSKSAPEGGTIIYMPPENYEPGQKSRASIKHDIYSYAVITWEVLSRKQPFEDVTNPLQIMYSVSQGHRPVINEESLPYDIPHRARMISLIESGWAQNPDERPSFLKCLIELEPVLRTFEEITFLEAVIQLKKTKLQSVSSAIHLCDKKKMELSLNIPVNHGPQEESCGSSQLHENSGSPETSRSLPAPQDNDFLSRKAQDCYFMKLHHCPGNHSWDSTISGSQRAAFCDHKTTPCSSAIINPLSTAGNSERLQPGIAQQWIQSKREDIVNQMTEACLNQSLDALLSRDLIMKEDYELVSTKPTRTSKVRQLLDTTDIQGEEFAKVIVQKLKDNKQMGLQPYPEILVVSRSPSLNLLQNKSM
SMILES,residual activity [1],residual activity [2] [%],residual activity [3] [%],residual activity [4] [%],residual activity [5] [%],residual activity [6] [%],residual activity [7] [%],residual activity [8] [%],residual activity [9] [%],residual activity [10] [%],residual activity [11] [%],residual activity [12] [%],residual activity [13] [%],residual activity [14] [%],residual activity [15] [%],residual activity [16] [%],residual activity [17] [%],residual activity [18] [%],residual activity [19] [%],residual activity [20] [%]
O=C(CCCc1ccc(-c2ccccc2F)cc1)Nc1ccc(O)cc1,99% (inactive),98,100,101,105,104,94,95,107,100,106,96,91,86,85,92,103,100,102,102
O=c1cc(N2CCOCC2)oc2c1ccc1ccccc12,99% (inactive),68,97,96,130,100,86,83,,,99,67,99,107,98,75,100,99,87,93
CC(C)c1nn(-c2c(Cl)cccc2Cl)c2nc(Cc3ccc(OCCO)cc3)[nH]c(=O)c12,103% (inactive),96,94,87,109,99,90,83,,,98,96,103,92,88,92,106,88,103,104
O=C(NC(NC(=S)Nc1ccc(F)c([N+](=O)[O-])c1)C(Cl)(Cl)Cl)C(c1ccccc1)c1ccccc1 (configuration not stated),100% (inactive),98,82,52,,,92,92,,,99,102,,,88,93,103,94,,
Fc1ccc(-c2nc3n(c2-c2ccncc2)CCS3)cc1,100% (inactive),95,92,92,,,65,24,123,,,,98,83,,,,,,
Nc1ncnc2[nH]nc(Nc3ccc(F)cc3)c12,103% (inactive),94,,21,101,79,46,21,128,101,104,91,72,18,,67,104,95,104,50
COc1ccc(-c2cnc3c(-c4ccsc4)cnn3c2)cc1,87% (inactive),97,81,93,136,94,99,92,,,,,89,99,,87,,,95,93
O=C(c1ccccc1)c1ccc(N2CCOCC2)cc1O,91% (inactive),88,86,94,130,,99,87,,121,,90,94,100,90,99,96,98,,
O=C(O)/C=C/c1cc(Br)c(Br)c(Br)c1Br,60% (inactive),-9,68,76,,,100,83,,98,,,103,103,56,43,108,97,98,106
Nc1ncnc2c1cnn2-c1ccccc1,93% (inactive),95,94,91,,97,93,67,,,92,66,101,91,,80,,,90,93
O=C1Nc2ccc(Cl)cc2/C1=C/c1cc(Cl)c(O)c(Cl)c1,94% (inactive),95,59,63,96,28,32,25,,121,96,65,91,77,61,57,92,90,71,57
Nc1ncnc2c1c(-c1ccc(Oc3ccccc3)cc1)cn2C1CCCC1,80% (inactive),91,85,66,86,25,21,15,116,122,90,70,0,-1,92,55,88,82,59,14
CCCCc1c(-c2ccc(O)cc2)[nH]c2nccnc12,100% (inactive),100,93,100,54,26,38,30,,,96,94,45,48,,,93,82,100,99
NC(=O)c1cccc(-c2cc(Nc3ccc(OC(F)(F)F)cc3)ncn2)c1,100% (inactive),97,,,128,95,93,56,,,125,94,,87,,,,,,
COc1cc2ncnc(Nc3cccc(Cl)c3)c2cc1OC,83% (inactive),,122,,117,76,26,16,,,103,87,39,6,116,83,100,105,62,15
